The results in this text go back to PubChem BioAssay (NCATS).

A number with no mark means an inactive call. Records with an inconclusive call do not appear. The source made the active and inactive calls. Calls come from the whole dose curve; as a rule, active = well fitted curve in the direction sought with a large enough effect; inconclusive = small, poorly fitted or top-dose-only effect, or another doubt; inactive = no such curve, though single readings can be large; an effect the other way counts as inactive or inconclusive.

Test [1] has as its target Glutathione peroxidase 1 (Homo sapiens) (UniProt P07203). Put plainly: Primary qHTS Assay for Inhibitors of Recombinant Selenoprotein Glutathione Peroxidase 1 (GPX1) (AID 1845191). For activity, negative = inhibition: % is set by controls: 0 for no effect and ±100 for the full control effect. Note: nearly all actives have a fitted effect of over 65% in size. The method, boiled down:
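Recombinant GPX1 (10 nM final) was preincubated with compound for 30 min at room temperature, then reacted with 1 mM GSH, 0.5 mM CHP, 0.5 mM NADPH and 100 nM glutathione reductase; NADPH fluorescence (340/450 nm) was read at 0 and 15 min.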
On the technique in general: In qHTS, concentration-response curves come from the screen itself.

In test [2] the target is Phospholipid hydroperoxide glutathione peroxidase GPX4 (Homo sapiens) (UniProt P36969). As to the kind of experiment: Primary qHTS Assay for Inhibitors of Recombinant Selenoprotein Glutathione Peroxidase 4 (GPX4) (AID 1845192). For activity change, negative = inhibition: series mostly up to about 50 µM; % is set by controls: 0 for no effect and ±100 for the full control effect. Note: nearly all actives have a fitted effect of over 65% in size. Put shortly: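 GR-coupled readout: 100 nM GR, 1 mM GSH, 0.5 mM NADPH; NADPH fluorescence (ex 340/em 450 nm) read at t=0 and after 15 min RT. GPX4 200 nM, preincubated 30 min with compound; substrate 0.5 mM CHP.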

Test [3] addresses Luciferin 4-monooxygenase (Photinus pyralis) (UniProt P08659). Put plainly: Primary firefly luciferase (FLuc) qHTS assay for identification of artifact compounds. (AID 1845220).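 For activity change, negative = inhibition: series mostly up to about 54 µM; plate controls were DMSO vehicle for no effect and no enzyme for full effect.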 Note: nearly all actives have a fitted effect of over 60% in size. The method, boiled down: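 In this counter-screen for luciferase artifacts, test compounds met substrate (10 uM each luciferin and ATP) before 10 nM enzyme started the reaction. Light output was measured 5 min later.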

Test [4] in a line: Primary fluorescence-based thiol-reactive (MSTI) qHTS assay for identification of artifact compounds. (AID 1845221).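 For activity change, negative = thiol reactive: series mostly up to about 54 µM; thiol-reactive compounds lower the probe fluorescence signal.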 Note: nearly all actives have a fitted effect of over 65% in size. Note: potency is the fitted concentration of half-maximal effect. Put shortly:
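Thiol-reactive compounds detected by quenching of 4 uM MSTI fluorescence (525/598 nm) after 1 h room-temperature dark incubation in PBS pH 7.4, 2% DMSO. qHTS titration; percent inhibition Hill-fitted against Acetyl-MSTI/MSTI controls.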

The subject of test [5] is Nanoluciferase (engineered Oplophorus gracilirostris luciferase). Put plainly: Primary Nanoluciferase (NLuc) qHTS assay for identification of artifact compounds. (AID 1845222).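 Note: NLuc secreted into diluted conditioned medium of S16 cells; series mostly up to about 54 µM; 0% = DMSO and -100% = no enzyme.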 The method, boiled down:
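Using secreted nanoluciferase in S16 culture medium (0.22 um filtered, 1:55 dilution), compounds were preincubated 15 min at RT. Signal was generated with Nano-Glo reagent (1:100) over 5 min.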

Test [6] can be described thus: Primary redox qHTS assay for identification of artifact compounds. (AID 1845223).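 Note: 0% = DMSO and 100% = reference compound.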 The method, boiled down: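 Amplex Red (25 uM) and HRP (250 mU/mL) in HBSS, with compounds for 15 min, then 250 uM DTT for 30 min, room temperature, dark. Fluorescence 525/598 nm read; normalized to DMSO and 10 uM DA3003; Hill fit.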

Phospholipid hydroperoxide glutathione peroxidase GPX4 (Homo sapiens), sequence (P36969 whole entry, looked up): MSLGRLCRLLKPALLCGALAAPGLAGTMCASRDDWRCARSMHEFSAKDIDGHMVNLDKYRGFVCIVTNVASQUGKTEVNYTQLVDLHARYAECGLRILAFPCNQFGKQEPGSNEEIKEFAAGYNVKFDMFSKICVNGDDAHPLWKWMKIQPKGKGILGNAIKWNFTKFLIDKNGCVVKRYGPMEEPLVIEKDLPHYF
Glutathione peroxidase 1 (Homo sapiens), sequence (P07203 whole entry, looked up): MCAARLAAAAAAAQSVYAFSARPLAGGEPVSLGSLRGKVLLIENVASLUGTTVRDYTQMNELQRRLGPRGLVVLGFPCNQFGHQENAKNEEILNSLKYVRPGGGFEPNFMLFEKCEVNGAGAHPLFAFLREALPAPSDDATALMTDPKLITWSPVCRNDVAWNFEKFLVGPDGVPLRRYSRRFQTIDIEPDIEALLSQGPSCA

With `O=C(/C=C/c1ccc(O)cc1)N[C@@H](Cc1ccc(O)cc1)C(=O)O`, the Potency entry in test [1], in test [2], in test [3], in test [5] and in test [6] was “inactive” each time. Further, the Potency in test [4] was 7.36 µM (active).

In the case of `C=C1C(=O)O[C@@H]2C[C@H](C)[C@@]3(O)C=C(C(C)=O)[C@]4(CC3C[C@H]12)C(=O)O[C@H]1C[C@@H](C)C(CCC(C)=O)=CC[C@H]14` (stereo partly specified), the Potency result in test [1], in test [2], in test [3], in test [4], in test [5] and in test [6] was “inactive” throughout.

In the case of `C/C1=C\[C@H]2OC(=O)[C@@H](C)[C@@H]2CC/C(C(=O)O)=C/CC1`, the Potency entry in test [1], in test [2], in test [3], in test [5] and in test [6] was “inactive” throughout. The Potency in test [4] was 11.9 µM (active).

Consider `C[C@@H]([C@@H](O)c1ccc(O)cc1)N1CCC(O)(c2ccccc2)CC1`, for which the Potency entry in test [1], in test [2], in test [3], in test [4], in test [5] and in test [6] was “inactive” throughout.

For `CC1(C=O)CC[C@]2(C(=O)O[C@@H]3O[C@H](CO)[C@@H](O)[C@H](O)[C@H]3O)CC[C@]3(C)C(=CCC4[C@@]5(C)C[C@H](O)[C@H](O[C@@H]6OC[C@@H](O)[C@H](O)[C@H]6O)[C@@](C)(CO)C5CC[C@]43C)C2C1` (stereo partly specified), the Potency result in test [1] and in test [2] was “inactive” in each case. Also, the outcome in test [3] is “inactive [at 11.6 µM]”. For the same compound, the activity change, negative = thiol reactive in test [4] is 182% [at 11.5 µM]. The activity, negative = inhibition in test [5] was 2.01% [at 11.6 µM]. Besides, the redox activity (% of DA3003) in test [6] is 8.25% [at 11.5 µM].

For `CC(C)CCC1(O)C(=O)C(C)(C)C(O[C@@H]2O[C@H](CO)[C@@H](O)[C@H](O)[C@H]2O)C(C)(C)C1O` (stereo partly specified), the Potency entry in test [1], in test [2], in test [3], in test [5] and in test [6] was “inactive” each time. For the same compound, in test [4], the Potency was 2.32 µM (active).

Take `COc1ccc(F)cc1-c1cc(NC(=O)[C@@H]2CCCNC2)ncc1Cl`: the Potency entry in test [1], in test [2], in test [3], in test [4], in test [5] and in test [6] was “inactive” each time.

Consider `FC(F)(F)c1cc(-c2ncn(/C=C\c3nnco3)n2)cc(C(F)(F)F)c1`, for which the Potency entry in test [1], in test [2], in test [3], in test [4], in test [5] and in test [6] was “inactive” in each case.

For `CC1(C)CC[C@]2(C(=O)OC3OC(CO)C(O)C(O)C3O)CC[C@]3(C)C(=CCC4[C@@]5(C)CC[C@H](OC6OC(C(=O)O)C(O)C(OC7OC(CO)C(O)C(O)C7O)C6O)C(C)(C)C5CC[C@]43C)C2C1` (stereo partly specified), the Potency entry in test [1] and in test [2] was “inactive” each time. Also, the activity change, negative = inhibition in test [3] was 2.81% [at 11.6 µM]. In addition, the activity change, negative = thiol reactive in test [4] is 338% [at 11.5 µM]. Besides, in test [5], the activity, negative = inhibition was 2.64% [at 11.6 µM]. The redox activity (% of DA3003) in test [6] was 0.227% [at 11.5 µM].

In the case of `COc1ccc(N(C)c2nc(C)nc3ccccc23)cc1`, the Potency result in test [1], in test [2], in test [3], in test [4], in test [5] and in test [6] was “inactive” in each case.

Take `COc1ccc(CCC(=O)c2c(O)cc(O)cc2O[C@@H]2O[C@H](CO)[C@@H](O)[C@H](O)[C@H]2O)cc1`: the Potency entry in test [1], in test [2], in test [3], in test [5] and in test [6] was “inactive” throughout. Also, the Potency in test [4] was 10.3 µM (active).

Consider `CC1CCC2(OC1)OC1CC3C4CCC5C[C@@H](O[C@@H]6O[C@H](CO[C@@H]7OC[C@@H](O)[C@H](O)[C@H]7O)[C@H](O)[C@H](O)[C@H]6O)CC[C@]5(C)C4CC[C@]3(C)C1C2C` (stereo partly specified), for which the Potency result in test [1], in test [2], in test [3], in test [4], in test [5] and in test [6] was “inactive” each time.

As for `CCc1cc(CN2CC(C(=O)O)C2)sc1-c1noc(-c2ccc(Oc3ccccc3)cc2)n1`, the Potency result in test [1], in test [2], in test [3], in test [4], in test [5] and in test [6] was “inactive” in each case.

Turning to `NC(=O)[C@H](O[C@@H]1O[C@H](CO)[C@@H](O)[C@H](O)[C@H]1O)c1ccccc1`, the Potency entry in test [1], in test [2], in test [3], in test [5] and in test [6] was “inactive” each time. The Potency in test [4] is 16.5 µM (active).

Regarding `CC(=O)O[C@H]1C[C@@]2(C)[C@@H](CC[C@H]3[C@@]4(C)C=CC(=O)[C@@H](C)[C@@H]4[C@H](O)C(=O)[C@@]32C)/C1=C(/CCC=C(C)C)C(=O)O`, the Potency result in test [1], in test [2], in test [3], in test [4], in test [5] and in test [6] was “inactive” in each case.

As to `C[C@@H]1O[C@@H](O[C@H]2[C@H](O[C@H]3CC[C@@]4(C)C(CC[C@]5(C)C4C=C[C@]46OC[C@@]7(CCC(C)(C)C[C@H]74)[C@@H](O)C[C@]65C)[C@]3(C)CO)O[C@H](CO)[C@@H](O)[C@@H]2O[C@@H]2O[C@H](CO)[C@@H](O[C@@H]3O[C@@H](C)[C@H](O)[C@@H](O)[C@H]3O)[C@H](O)[C@H]2O)[C@H](O)[C@H](O)[C@H]1O` (stereo partly specified), the Potency entry in test [1] and in test [2] was “inactive” in each case. Further, in test [3], the activity change, negative = inhibition was -4.04% [at 11.6 µM]. Moreover, the activity change, negative = thiol reactive in test [4] was 81.1% [at 11.5 µM]. Also, the activity, negative = inhibition in test [5] was -2% [at 11.6 µM]. Moreover, the redox activity (% of DA3003) in test [6] was 9.95% [at 11.5 µM].

For the compound `C[C@H](N)C(=O)N[C@@H](Cc1ccc(O)cc1)C(=O)N1CCC[C@H]1C(=O)NCC(=O)N[C@@H](CCCCN)C(=O)N[C@@H](Cc1ccccc1)C(N)=O`, the activity, negative = inhibition in test [1] is 0.372% [at 9.52 µM]; in test [5] it was 4.39% [at 11.6 µM]. The activity change, negative = inhibition in test [2] was -6.9% [at 9.73 µM]; in test [3] it was 3.15% [at 11.6 µM]. The activity change, negative = thiol reactive in test [4] is -3.19% [at 11.5 µM]. In addition, the redox activity (% of DA3003) in test [6] is -3.11% [at 11.5 µM].

On to `NCc1ccc(Nc2ncc(F)c(Nc3ccccc3)n2)cc1`, for which the Potency entry in test [1], in test [2], in test [3], in test [4], in test [5] and in test [6] was “inactive” each time.

Consider `CC(C)CCC[C@@H](C)[C@H]1CC[C@H]2[C@@H]3CC(=O)[C@H]4C[C@@H](O)CC[C@]4(C)[C@H]3CC[C@]12C`, for which the Potency result in test [1], in test [2], in test [3], in test [4], in test [5] and in test [6] was “inactive” in each case.

In the case of `COc1cc2ncnc(Nc3cccc(Cl)c3F)c2cc1OC(=O)N1CCN(C)C[C@H]1C`, the Potency result in test [1], in test [2], in test [3], in test [4], in test [5] and in test [6] was “inactive” each time.

As to `C/C=C(\C)C(=O)O[C@H]1[C@@H](O[C@]2(COC(=O)CC(C)C)O[C@H](COC(=O)C(C)CC)[C@@H](OC(C)=O)[C@@H]2O)O[C@H](COC(C)=O)[C@@H](O)[C@@H]1O` (stereo partly specified), the Potency entry in test [1], in test [2], in test [3], in test [4], in test [5] and in test [6] was “inactive” in each case.
